Test results as given in PubChem BioAssay AID641 (Vanderbilt High Throughput Screening Facility, 2007).
Screen size: about 58,000 compounds; about 3,400 (5.9%) were called active. This is one part of a sample in which actives are shown more often than they occur.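 Rule for the calls: active = luminescence count or its row- and column-corrected plate score outside the 99.7% band of the plate's sample wells, on either side; inactive = the rest.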

Molecular target: D(1A) dopamine receptor (Homo sapiens) (UniProt P21728)
Assay: D1 CRE-luciferase signal change, two-sided – cell-based, HEK293 D1, dopamine EC30, D1 allosteric modulator project, primary screen (AID 641)
Conditions: dopamine EC30 potentiation, at 10 µM, actives deviate in either direction

Chain of D(1A) dopamine receptor (Homo sapiens) (P21728 whole entry, looked up): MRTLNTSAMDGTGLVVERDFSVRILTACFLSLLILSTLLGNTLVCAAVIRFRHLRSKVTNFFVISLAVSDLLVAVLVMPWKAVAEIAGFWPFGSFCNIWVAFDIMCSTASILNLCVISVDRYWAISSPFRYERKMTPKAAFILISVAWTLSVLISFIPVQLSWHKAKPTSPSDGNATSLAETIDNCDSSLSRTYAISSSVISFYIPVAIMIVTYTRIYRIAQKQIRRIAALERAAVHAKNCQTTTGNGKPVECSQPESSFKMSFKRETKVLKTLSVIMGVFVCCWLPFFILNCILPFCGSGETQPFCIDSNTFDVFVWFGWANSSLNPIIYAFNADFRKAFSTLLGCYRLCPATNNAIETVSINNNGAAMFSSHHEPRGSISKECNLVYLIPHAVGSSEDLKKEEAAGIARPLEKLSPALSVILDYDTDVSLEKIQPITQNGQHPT

Question: With c1c2c(cc3sc(N4CCCCC4)nc13)OCCO2 as the compound, how does the B-score read?
Answer: -4.94 (active)

Question: Cc1nnc(NC(=O)CSc2nccn2-c2cccc(C)c2C)s1 was tested. Which B-score did it give?
Answer: -0.587 (inactive)

Question: How did the B-score turn out when C=C(C)COc1ccc(-c2n[nH]c(C)c2-c2ccccc2)c(O)c1 was run?
Answer: 0.197 (inactive)

Question: How did the B-score turn out when COc1ccc(-c2noc(-c3cccc(OC)c3OC)n2)cc1OC was run?
Answer: -0.715 (inactive)

Question: How did the B-score turn out when CCOC(=O)c1cc2n(c1N)-c1ccccc1C2=O was run?
Answer: 1.46 (inactive)

Question: Which B-score does the source give for CC(C)Nc1nc(N(c2ccccc2)c2ccccc2)nc(-n2ccnc2)n1 here?
Answer: 0.848 (inactive)

Question: COc1ccc(NC(=O)Nc2cccc3cccnc23)cc1 was tested. Which B-score did it give?
Answer: -0.391 (inactive)

Question: How did the B-score turn out when CCCCn1c(SCC(=O)NCCc2ccc(OC)c(OC)c2)nc2c1c(=O)n(C)c(=O)n2C was run?
Answer: 0.0783 (inactive)

Question: With CCOC(=O)C1Cn2c(nc3c(c2=O)C(C)(CC)Cc2ccccc2-3)S1 (stereo not drawn) as the compound, how does the B-score read?
Answer: -0.309 (inactive)

Question: For O=C(Nc1cccc(F)c1)c1ccc(S(=O)(=O)N2CCCC2)cc1, which B-score is on record?
Answer: -0.728 (inactive)

Question: With Cc1cc(C)nc(SCc2ccccc2C#N)n1 as the compound, how does the B-score read?
Answer: 1.42 (inactive)

Question: For CC1(C)CC(=O)c2cc(OCC(=O)NCC3CCCO3)ccc2O1 (stereo not drawn), which B-score is on record?
Answer: -0.0202 (inactive)

Question: With CCOC(=O)C1CCN(C(=O)Nc2ccc(Cl)cc2)CC1 as the compound, how does the B-score read?
Answer: -0.339 (inactive)

Question: How did the B-score turn out when CCCc1nc2ccccc2c(C(=O)OCc2nnc(-c3cc(OC)c(OC)c(OC)c3)o2)c1CC was run?
Answer: 2.19 (inactive)

Question: How did the B-score turn out when COc1cccc(NC(=O)CN(C)S(=O)(=O)c2ccc(C)cc2)c1 was run?
Answer: -0.881 (inactive)

Question: For COc1ccc(Nc2oc(-c3ccccc3Cl)nc2C#N)cc1, which B-score is on record?
Answer: 6.96 (active)

Question: With COC(=O)c1ccc(OC(=O)c2nn(C)cc2Cl)c(OC)c1 as the compound, how does the B-score read?
Answer: -3.71 (active)

Question: For O=C(CCSc1ccccc1)NCCSc1ccccn1, which B-score is on record?
Answer: 0.117 (inactive)

Question: N#Cc1nc(COc2ccc(-c3ccccc3)cc2)oc1NCc1cccnc1 was tested. Which B-score did it give?
Answer: -1.5 (inactive)

Question: CCC1C(C#N)=C(SC)NC2=C1C(=O)CC(C)(C)C2 (stereo not drawn) was tested. Which B-score did it give?
Answer: -0.282 (inactive)

Question: Which B-score does the source give for O=C(c1ccc2c(c1)OCCO2)C1CCN(S(=O)(=O)c2cccc(F)c2)CC1 here?
Answer: 0.0652 (inactive)

Question: How did the B-score turn out when c1ccc(-n2ncc3c2ncn2c(CSc4nc5ccccc5s4)nnc32)cc1 was run?
Answer: -0.538 (inactive)

Question: Cc1ccc(S(=O)(=O)N2CC(=O)Nc3ccccc32)cc1C was tested. Which B-score did it give?
Answer: 0.0538 (inactive)

Question: How did the B-score turn out when Cc1cc(C)nc(-n2nc(C)cc2NC(=O)c2ccc(Br)o2)n1 was run?
Answer: 6.02 (active)

Question: How did the B-score turn out when OC(COc1cccc2ccccc12)CN1CCN(c2ccccn2)CC1 (stereo not drawn) was run?
Answer: -4.42 (active)

Question: With CCOC(=O)c1cnc(-n2nc(C)cc2C)nc1Nc1cccc(C(C)=O)c1 as the compound, how does the B-score read?
Answer: 0.96 (inactive)

Question: CCOCCc1c(O)nc(SCC(=O)NCc2ccco2)[nH]c1=O was tested. Which B-score did it give?
Answer: 1.04 (inactive)

Question: With O=C(COc1ccc2c3c(c(=O)oc2c1)CCC3)NC1CCCCC1 as the compound, how does the B-score read?
Answer: -1.02 (inactive)

Question: For Cc1nc2c(-c3ccc(F)cc3)c(C)nn2c(C)c1CCC(=O)N1CCN(c2ccccn2)CC1, which B-score is on record?
Answer: -0.178 (inactive)

Question: With COC(=O)C(C)Sc1ccc2nnc(-c3cccc(F)c3)n2n1 (stereo not drawn) as the compound, how does the B-score read?
Answer: 0.378 (inactive)

Question: With COc1ccc(-n2ncc3c(N4CCc5ccccc54)ncnc32)cc1 as the compound, how does the B-score read?
Answer: -3.03 (active)

Question: For O=C(CN1CCOCC1)Nc1c(-c2ccccc2)c2cc(Br)ccc2[nH]c1=O, which B-score is on record?
Answer: 2.41 (inactive)

Question: N#CCCN1CCN(S(=O)(=O)c2ccc(S(=O)(=O)NC3CCCCC3)cc2)CC1 was tested. Which B-score did it give?
Answer: 3.08 (active)

Question: With CCOC(=O)c1cc2ccccc2nc1C as the compound, how does the B-score read?
Answer: 0.135 (inactive)

Question: Which B-score does the source give for O=C1CCCN1CCCNc1ncnc2c1[nH]c1ccccc12 here?
Answer: -0.02 (inactive)

Question: With CCOC(=O)N1CCC(NC(=O)c2cnn3ccccc23)CC1 as the compound, how does the B-score read?
Answer: 0.314 (inactive)

Question: How did the B-score turn out when COc1ccccc1Oc1ccc(S(=O)(=O)Nc2cccnc2)cc1 was run?
Answer: -1.35 (inactive)

Question: For O=C(Nc1nnc(-c2ccc(Cl)cc2)o1)c1ccccc1Br, which B-score is on record?
Answer: -0.685 (inactive)

Question: How did the B-score turn out when COc1ccc(C(=O)Cn2nnc(-c3ccc(N4CCOCC4)cc3)n2)cc1OC was run?
Answer: 0.758 (inactive)

Question: How did the B-score turn out when CCc1nnc(NC(=O)c2cccs2)s1 was run?
Answer: -1.13 (inactive)

Question: For COC(CCN(C)C)(c1ccccc1)c1ccccc1, which B-score is on record?
Answer: -0.765 (inactive)

Question: How did the B-score turn out when COc1ccc(C2N=C(N)N=C(N)N2c2ccccc2)cc1OC (stereo not drawn) was run?
Answer: -3.55 (active)

Question: COc1ccc(S(=O)(=O)N2CCCCC2)cc1Br was tested. Which B-score did it give?
Answer: -1.56 (inactive)

Question: How did the B-score turn out when COc1ccc(-c2nn(-c3ccccc3)cc2C(=O)Nc2nc(CC(C)=O)ns2)cc1 was run?
Answer: 0.451 (inactive)

Question: How did the B-score turn out when COCCNC(=O)COc1ccc(C)c(C)c1 was run?
Answer: 0.751 (inactive)

Question: How did the B-score turn out when Cc1cc(NC(=O)Nc2ccccc2)n(-c2ccccc2)n1 was run?
Answer: -0.331 (inactive)

Question: CCCN1C(=O)C(NS(=O)(=O)c2ccc(N)cc2)(C(F)(F)F)C(C(=O)OC)=C1C (stereo not drawn) was tested. Which B-score did it give?
Answer: -0.0535 (inactive)

Question: With Cc1ccc(S(=O)(=O)N(C)CC(=O)N2CCc3ccccc32)cc1 as the compound, how does the B-score read?
Answer: 1.86 (inactive)

Question: How did the B-score turn out when COc1ccc(C(=O)NCCc2ccc(S(N)(=O)=O)cc2)cc1OC was run?
Answer: -0.0032 (inactive)

Question: Which B-score does the source give for O=C(C1CCN(CC2CCCCC2)CC1)N1CCCC1 here?
Answer: 0.0452 (inactive)

Question: Which B-score does the source give for O=C(Nc1ccc2c(c1)OCCO2)c1ccncc1 here?
Answer: -1.34 (inactive)

Question: How did the B-score turn out when Cc1ccc(OCc2nc(C#N)c(N3CCCC3)o2)cc1 was run?
Answer: 2.17 (inactive)

Question: Which B-score does the source give for CS(=O)(=O)N1CCN(C(=O)Cc2ccccc2)CC1 here?
Answer: -1.05 (inactive)

Question: CCCc1nc(-c2ccccc2O)n(-c2ccccc2)n1 was tested. Which B-score did it give?
Answer: 8.71 (active)

Question: Which B-score does the source give for COc1ccc(N(CC(=O)NC2CCCCCCC2)S(=O)(=O)c2c(C)nn(C)c2C)cc1 here?
Answer: -0.289 (inactive)

Question: For COC(=O)Nc1ncc(CN2C(=O)c3ccccc3C2=O)s1, which B-score is on record?
Answer: 3.19 (active)

Question: For COc1ccc(C2CC(=O)C=C(NCC3CCCO3)C2)cc1 (stereo not drawn), which B-score is on record?
Answer: 0.013 (inactive)

Question: With COC(=O)C(C)C1Sc2ccccc2NC1=O (stereo not drawn) as the compound, how does the B-score read?
Answer: 4.51 (active)

Question: How did the B-score turn out when N#Cc1nc(COc2ccc(Cl)cc2)oc1N1CCCC1 was run?
Answer: 2.09 (inactive)

Question: With CC(=O)CCS(=O)(=O)c1ccc(C)c(C)c1 as the compound, how does the B-score read?
Answer: 1.88 (inactive)

Question: For CCOC(=O)c1c(NC(=O)CSc2nnc(Cc3csc(N)n3)n2C)sc(C)c1C, which B-score is on record?
Answer: 4.94 (active)

Question: With Cc1ccc(-c2nnc(SC(C)C#N)n2N)cc1 (stereo not drawn) as the compound, how does the B-score read?
Answer: -0.328 (inactive)

Question: CCOC(=O)C(C)Oc1cccc2c(=O)n(CC(=O)N3CCc4ccccc43)ccc12 (stereo not drawn) was tested. Which B-score did it give?
Answer: 0.245 (inactive)
